Most compounds without a hit are left out; they make up all but 4.6% or so of the library.
DAX1 inh-1 – inhibitors of human orphan nuclear receptor DAX1 (NR0B1) | HEK293 Gal4-DAX1 luciferase reporter, luminescence | inhibition, % at 6.75 µM | 0.99% of 340,000 active | AID 504766;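 active means inhibition above the mean over all tested compounds plus 3 SD, cut at about 4.2% in these data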;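 further: 0% = DAX1-transfected cells with DMSO and 100% = empty-vector control cells with DMSO; inhibition shows as a rise in luminescence from relieved DAX1 repression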
ssDAF-12 act – activates DAF-12 receptor from parasite S. stercoralis | AID 652126 | 1% of 370,000 active | HEK293 ssDAF-12/GRIP1 lit1-tk-luc reporter, luminescence; % of 3 µM dafachronic acid response | activation, % at 6.8 µM;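 active means activation above the mean over all tested compounds plus 3 SD, cut at about 0.9% in these data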;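 further: 0% = DMSO-only wells and 100% = 3 µM delta7-dafachronic acid wells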
hcDAF12 agonist – activates DAF-12 receptor from parasite H. contortus | HEK293 hcDAF-12 lit1-tk-luc reporter, luminescence; 0% DMSO, 100% Δ7-dafachronic acid | activation, % at 6.8 µM | 1.4% of 370,000 active | AID 652067;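 active means activation above the mean of all tested compounds plus 3 SD, cut at about 5.5% in these data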;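 further: 100% = response to 3 µM Δ7-dafachronic acid high control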
hgDAF-12 ag – hgDAF-12 agonism, primary luciferase screen | HEK293 GAL4-hgDAF12 UAS-luciferase reporter, agonist luminescence; normalized to butyrate control | activation, % at 6.8 µM | 1.8% of 370,000 active | AID 687014;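 active means activation above a cutoff set at the mean of all screened compounds plus 3 SD, cut at about 10% in these data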;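 further: 0% = DMSO wells and 100% = sodium butyrate wells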
DAX1 inh-2 – blocks DAX1 repression of SF-1 activated StAR promoter; inhibition, % at 6.8 µM; 1.1% of 370,000 active; HEK293T StAR-luciferase reporter, SF-1/DAX-1 repression relief;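 active means inhibition above the mean over all tested compounds plus 3 SD, cut at about 3.6% in these data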;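 further: 0% = DAX-1 cells with DMSO and 100% = cells lacking DAX-1 with DMSO; higher inhibition means more luminescence from relief of DAX-1 repression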
Wee1 stabilizer – blocks degradation of human Wee1 kinase; P30291; HeLa Luc-Wee1K328M stability, luciferase luminescence; 100% = proteasome inhibitor MG132 effect; reporter increase, % at 5 µM; 1.2% of 220,000 active;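 active means activation above the mean of all tested compounds plus 3 SD, set per screening run, cut at about 8.8% in these data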;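 further: cells exposed to compound for 20 h before luminescence read; 0% = DMSO alone and 100% = MG132 at 30 µM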
Target sequence (P30291 whole entry K328M): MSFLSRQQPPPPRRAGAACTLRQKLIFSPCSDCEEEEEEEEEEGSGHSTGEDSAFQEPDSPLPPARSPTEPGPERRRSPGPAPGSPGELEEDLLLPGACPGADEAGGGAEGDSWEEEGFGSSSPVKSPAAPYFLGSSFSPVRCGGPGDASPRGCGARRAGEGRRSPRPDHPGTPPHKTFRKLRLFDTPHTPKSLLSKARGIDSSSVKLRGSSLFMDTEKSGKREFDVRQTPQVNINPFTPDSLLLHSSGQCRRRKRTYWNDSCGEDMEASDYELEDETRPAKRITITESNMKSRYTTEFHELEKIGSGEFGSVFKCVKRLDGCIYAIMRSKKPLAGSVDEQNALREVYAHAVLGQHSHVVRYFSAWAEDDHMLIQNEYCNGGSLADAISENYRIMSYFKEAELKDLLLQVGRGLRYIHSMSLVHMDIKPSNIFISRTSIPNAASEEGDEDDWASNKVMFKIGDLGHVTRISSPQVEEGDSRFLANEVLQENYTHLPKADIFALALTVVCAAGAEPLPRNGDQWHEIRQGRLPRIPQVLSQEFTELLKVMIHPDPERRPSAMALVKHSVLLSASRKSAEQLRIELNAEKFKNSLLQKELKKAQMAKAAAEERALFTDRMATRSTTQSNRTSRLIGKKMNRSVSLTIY
The depositor's hits bear a star; . = no result given.

SMILES | DAX1 inh-1 | ssDAF-12 act | hcDAF12 agonist | hgDAF-12 ag | DAX1 inh-2 | Wee1 stabilizer
CN1C(=O)NC(=O)/C(=C/c2ccc(C(=O)O)cc2)C1=O | 1 | 0 | -2 | 1 | 1 | -1
CC[N+](C)(CC)CCCCOc1ccc2c(c1)C(=O)c1cc(OCCCC[N+](C)(CC)CC)ccc1-2 | 5.5* | -2 | -1 | 3 | 0 | -1
c1nc2nc3c(c(N4CCNCC4)n2n1)CCCC3 | . | . | . | . | . | 3
COc1ccc2[nH]c3c(c2c1)CCNC3C (stereo unspecified) | 2 | 0 | 5.7* | -1 | -1 | .
Cc1ccc(-c2nn(Cc3ccccc3)cc2C(=O)O)cc1 | 5.3* | 0 | 3 | 1 | 0 | -3
CCC(=O)c1ccc(OCC(=O)N2CCN(CC(=O)Nc3ccccc3C(F)(F)F)CC2)cc1 | -2 | -1 | -3 | -2 | -7 | .
CC(C)(C)Cc1nnc(NC(=O)COc2ccc(Cl)cc2Cl)o1 | . | -2 | 0 | -2 | . | .
Cc1ccc(S(=O)(=O)CC(=O)c2cc(C)c(OC(=O)N(C)C)c(C)c2)cc1 | -1 | -1 | -2 | 1 | -1 | 3
COc1ccc(N=Nc2c(O)[nH]c(=S)[nH]c2=O)cc1 | 3 | -1 | 2 | 8 | 3.9* | 9.8*
O=C(NCCN1CCC2(CC1)C(=O)NCN2c1ccccc1)c1ccc(F)c(F)c1 | . | -1 | 0 | -2 | 2 | .
CC(=O)Nc1ccc(S(=O)(=O)N2Cc3cnnn3-c3ccccc3C2C#N)cc1 (stereo unspecified) | -1 | -1 | 0 | 2 | 3.7* | .
COc1ccc2c(c1)/C(=C/c1cnc[nH]1)C(=O)N2 | -3 | 1.1* | 4 | 0 | -3 | .
Cc1ccsc1C(=O)C1CCCN(Cc2cnc(N)nc2)C1 (stereo unspecified) | 0 | -1 | 0 | -1 | 0 | 9.6*
O=C1CC(=O)N(c2cccc(F)c2)C(=O)N1 | 0 | -1 | 1 | 1 | -1 | .
Cc1ccsc1C(=O)C1CCCN(Cc2cnn(C(C)C)c2)C1 (stereo unspecified) | -1 | -1 | 2 | -1 | 0 | 0
CN1C2CCC1/C(=C/c1ccccn1)C(=O)/C2=C\c1ccccn1 | -6 | -3 | -4 | -4 | -4 | 21*
Cc1ccc(/C=C2/C(=O)NC(=O)N(C)C2=O)cc1 | 0 | -1 | -1 | -2 | 0 | 8.9*
Cc1nc2ccsc2c(=O)n1-c1ccccc1Cl | 0 | -1 | 0 | 0 | 0 | .
CC12CN3CC(C)(CN(C1)C3c1ccco1)C2=O (stereo unspecified) | 0 | -1 | 1 | 2 | 0 | 9.3*
CC1CCSP(=O)(Oc2ccccc2)O1 (stereo unspecified) | -1 | -1 | -1 | 1 | 1 | 1
CC(Cc1ccccc1)NC(=O)c1ccc(N)cc1 (stereo unspecified) | 4.8* | 1 | 3 | 9 | 1 | .
CN1CCN(Cc2nc3ccccc3n2C)CC1 | 1 | -1 | 0 | 0 | 2 | -1
CC1OC(OC2C(O)CC(OC3C(O)CC(OC4CCC5(C)C(CCC6C5CCC5(C)C(C7=CC(=O)OC7)C(O)CC65O)C4)OC3C)OC2C)CC(O)C1O (stereo unspecified) | -4 | -2 | 3 | -9 | 16* | .
OC12CCCCC1C(c1ccccc1)NCC2 (stereo unspecified) | 4.3* | -1 | -1 | 4 | 0 | 3
CC(NCc1ccc(Cl)cc1)C(O)c1ccccc1 (stereo unspecified) | 0 | -2 | -3 | -4 | -2 | 8.9*
CC(C)NS(=O)(=O)c1ccc(OCC(=O)N2CCN(C)CC2)cc1 | 4.4* | -1 | 0 | 6 | 0 | -1
O=S(=O)(F)c1ccc2nc(-c3cccc(Sc4ccccc4)c3)cc(Cl)c2c1 | 2 | -1 | 1 | 1 | 0 | 8
CC12CN3CC(C)(CN(C1)C3c1cccnc1)C2=O (stereo unspecified) | 0 | -1 | -1 | 2 | 0 | 5

Compound activity from PubChem BioAssay.
